CHX counter: counter-screen hit for Shiga toxin inhibitors, cycloheximide; 12% of 300,000 active; AID 2314; cell reporter, cycloheximide protein synthesis inhibition counterscreen; max response, %; in the data active = max response mostly above about 13%, no sharp cut-off; inactive = mostly below about 14%; also: read at 38.3 µM for the half of the compounds with a filed dose
LmPK inhibitor: blocks Leishmania mexicana pyruvate kinase activity; Potency, µM (doses to about 57.5 µM), hits mostly inhibitors; AID 1721; Q27686; purified LmPK, Kinase-Glo ATP luminescence, 1 h; 0.37% of 290,000 active
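0.1 nM LmPK, 0.5 mM PEP, 0.1 mM ADP; 50 mM imidazole pH 7.2, 7 mM MgCl2, 50 mM KCl; 1 h RT. Kinase-Glo luminescence readout, normalized to no-enzyme (full inhibition) and uninhibited wells.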
RE007 growth inh: less growth of the S. pombe RE007 Vpr strain | AID 651644 | 0.21% of 360,000 active | Potency, µM (top dose mostly 92.2 µM), most hits filed as inhibitors | S. pombe RE007 Vpr strain, BacTiter-Glo ATP luminescence, 24 h; active = well fitted falling curve with a large enough effect; inconclusive = small, poorly fitted or top-dose-only effect; inactive = no such curve, though single readings can be large or run the other way; also: nearly all actives have a fitted effect of over 50% in size
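Fission yeast RE007 carrying one integrated HIV-1 vpr copy, seeded at OD 0.01 in PMG+AL medium with 23 nL pinned compound. Grown 24 h at 30 degrees; viability read by BacTiter-Glo luminescence after 5 min.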
Giardia FBPA inh-1: inhibitors of Giardia lamblia fructose-1,6-bisphosphate aldolase; A8B2U2; purified Giardia FBPA; Potency, µM (series often up to 59.6 µM), hits mostly inhibitors; 0.71% of 290,000 active; also: nearly all actives have a fitted effect of over 55% in size
Target sequence (A8B2U2 whole entry, looked up): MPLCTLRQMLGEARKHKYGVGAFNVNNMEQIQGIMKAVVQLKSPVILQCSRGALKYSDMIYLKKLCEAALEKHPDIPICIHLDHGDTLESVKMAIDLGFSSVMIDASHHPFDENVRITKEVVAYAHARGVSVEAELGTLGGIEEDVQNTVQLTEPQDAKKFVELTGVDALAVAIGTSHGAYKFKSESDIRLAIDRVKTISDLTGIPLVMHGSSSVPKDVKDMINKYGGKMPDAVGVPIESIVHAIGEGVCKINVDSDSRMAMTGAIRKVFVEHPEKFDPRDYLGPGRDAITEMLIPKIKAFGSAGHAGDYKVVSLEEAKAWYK
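40 nM FBPA preincubated 10 min at RT with compound (up to 57.5 uM final), then substrate plus GAPDH/TPI/NAD/arsenate coupling and diaphorase/resazurin added. Fluorescence read after 20 min at RT, 525/598 nm.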
Tb PYK inh: inhibitors of Trypanosoma brucei pyruvate kinase; 0.12% of 410,000 active; Potency, µM (series often up to 76.8 µM), hits mostly inhibitors; Q57TT1; TbPYK enzyme, Kinase-Glo Plus ATP luminescence, 45 min; also: nearly all actives have a fitted effect of over 50% in size
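TbPYK + substrate in 50 mM TEA pH 7.2, 100 mM KCl, 10 mM MgCl2, 0.05% BSA, 0.01% Tween-20; cpd pinned; ADP 130 uM final; 45 min RT; Kinase-Glo Plus 10 min; luminescence endpoint.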
Shiga inhibitor: inhibitors of Shiga toxin in Vero cells; Vero cells, Shiga toxin protein synthesis inhibition reporter; inhibition, % at 38.7 µM; 9.2% of 290,000 active; AID 2315; in the data active = inhibition mostly above about 28%, no sharp cut-off; inactive = mostly below about 43%
Giardia growth: blocks growth of Giardia lamblia trophozoites | Potency, µM (series often up to 57.5 µM), most hits filed as inhibitors | 5% of 1,500 active | Giardia lamblia trophozoite growth inhibition | shares compounds with Giardia FBPA inh-1;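 also: trophozoites exposed to compound for 48 h at 37 °C; nearly all actives have a fitted effect of over 70% in size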
Mammal cell tox: counter-screen for Giardia aldolase inhibitors: mammalian cell toxicity; shares compounds with Giardia FBPA inh-1; mammalian cell viability counter-screen, qHTS; Potency, µM (titrated, usually from 57.5 µM), actives largely listed as inhibitors; 4% of 1,500 active; AID 2786;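 also: Chinese hamster ovary cells used as mammalian cytotoxicity surrogate; viability measured as cellular ATP by luminescence; compound exposure lasted 48 h before reading; nearly all actives have a fitted effect of over 60% in size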
Giardia FBPA inh-2: confirmation of Giardia fructose-bisphosphate aldolase inhibitors; shares compounds with Giardia FBPA inh-1; purified Giardia aldolase enzyme activity, qHTS; Potency, µM (titrated, usually from 57.5 µM), hits mostly inhibitors; 5% of 1,500 active; AID 2787; also: nearly all actives have a fitted effect of over 45% in size
Rabbit aldolase: blocks rabbit muscle aldolase in Giardia aldolase selectivity test. shares compounds with Giardia FBPA inh-1. Rabbit muscle FBPA enzyme inhibition, selectivity counter-screen. Potency, µM (series often up to 57.5 µM), hits mostly inhibitors. 4% of 1,500 active; also: nearly all actives have a fitted effect of over 60% in size
Target sequence (P00883 whole entry, looked up): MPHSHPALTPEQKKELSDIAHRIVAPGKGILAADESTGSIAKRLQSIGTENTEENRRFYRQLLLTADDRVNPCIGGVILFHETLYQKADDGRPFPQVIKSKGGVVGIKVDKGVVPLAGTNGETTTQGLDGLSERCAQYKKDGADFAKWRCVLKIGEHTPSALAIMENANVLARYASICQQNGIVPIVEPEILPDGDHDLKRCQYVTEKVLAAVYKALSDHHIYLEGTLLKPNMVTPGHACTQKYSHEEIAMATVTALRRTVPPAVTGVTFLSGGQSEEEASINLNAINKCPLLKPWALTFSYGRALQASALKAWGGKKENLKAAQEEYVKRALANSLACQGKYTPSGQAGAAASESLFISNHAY
GAPDH counter: counter-screen for Giardia aldolase inhibitors: GAPDH coupling enzyme; shares compounds with Giardia FBPA inh-1; GAPDH coupling enzyme counterscreen, biochemical, qHTS; Potency, µM (doses to about 57.5 µM), hits mostly inhibitors; 6% of 1,500 active; AID 2795; also: nearly all actives have a fitted effect of over 55% in size
Large screens that a line does not name were inactive (follow-up assays come after a bar, where shown); [ ] = remark or other dose. The sample as a whole holds a higher share of hits than the screen did. Unless noted, calls follow the shape of the dose curve; as a rule, active = well fitted curve in the direction sought with a large enough effect; inconclusive = small, poorly fitted or top-dose-only effect, or another doubt; inactive = no such curve, though single readings can be large; an effect the other way counts as inactive or inconclusive.

CSc1ccc(CNc2ncc(-c3cccc([N+](=O)[O-])c3)n2C)cc1	Giardia FBPA inh-1 20µM | Giardia growth inconclusive | Mammal cell tox inactive | Giardia FBPA inh-2 inactive | Rabbit aldolase inactive | GAPDH counter inactive
Clc1cc(Cl)c2nc(N3CCCC3)sc2c1	RE007 growth inh inconclusive (no result: CHX counter, LmPK inhibitor, Giardia FBPA inh-1, Shiga inhibitor)
Cc1ccc(/C=C2\SC(=S)N(CC3CCCO3)C2=O)o1 (stereo not given)	Giardia FBPA inh-1 17.7µM, Tb PYK inh inconclusive | Giardia growth inactive | Mammal cell tox inactive | Giardia FBPA inh-2 inactive | Rabbit aldolase inactive | GAPDH counter inactive
COc1ccc(-c2nc3c(c4c2C[C@H](c2ccccc2)OC4)CN(C(=O)c2cc(I)ccc2F)CC3)c(C)c1	none (no result: CHX counter, RE007 growth inh, Tb PYK inh, Shiga inhibitor)
CCN(CC)S(=O)(=O)c1ccc(C)c(NC(=O)CNCCN(C(C)C)C(C)C)c1	Giardia FBPA inh-1 14.1µM | Giardia growth inactive | Mammal cell tox inactive | Giardia FBPA inh-2 inactive | Rabbit aldolase inactive | GAPDH counter inactive
O=C1/C(=C/c2ccncc2)N2CCC1CC2	none
C=CCc1ccc(OCCOc2cccc3ccc(C)nc23)c(OC)c1	CHX counter 30, Giardia FBPA inh-1 11µM, Shiga inhibitor 59 | Giardia growth inconclusive | Mammal cell tox inactive | Giardia FBPA inh-2 inactive | Rabbit aldolase inactive | GAPDH counter inactive
S=c1[nH]c(-c2ccccc2)cn1/N=C/c1cccc2ccccc12	none
CCc1ccc2nc(N3CCN(C(=O)C4CC4)CC3)sc2c1	none (no result: CHX counter, LmPK inhibitor, RE007 growth inh, Giardia FBPA inh-1, Shiga inhibitor)
CCCn1c(-c2ccc(F)cc2)nc2c(NCCN(C)C)nc(C)nc21	none (no result: CHX counter, LmPK inhibitor, RE007 growth inh, Tb PYK inh, Shiga inhibitor)
O=c1c(=O)n(O)c2ccccc2n1O	Giardia FBPA inh-1 17.7µM | Giardia growth inconclusive | Mammal cell tox inactive | Giardia FBPA inh-2 inactive | Rabbit aldolase inactive | GAPDH counter inactive
CCCCCN1C(C(=O)c2ccccc2)=C(NC(=O)c2ccc(OC)cc2)c2ccccc2S1(=O)=O	none (no result: CHX counter, LmPK inhibitor, RE007 growth inh, Giardia FBPA inh-1, Shiga inhibitor)
CCOc1ccc2nc(N/C(N)=N/C(=S)Nc3ccc(C)c(C)c3)nc(C)c2c1	none
N#CCCn1cnc2c(=S)nc[nH]c21	Giardia FBPA inh-1 14.1µM | Giardia growth inactive | Mammal cell tox inactive | Giardia FBPA inh-2 inactive | Rabbit aldolase inactive | GAPDH counter inactive
CCCCOc1ccc(C2C(=O)N(C3CCCCC3)CC(=O)N2CCCC)cc1 (stereo not given)	none (no result: CHX counter, LmPK inhibitor, RE007 growth inh, Giardia FBPA inh-1, Shiga inhibitor)
O=C(Nc1sc2c(c1C(=O)O)CCC2)c1ccc(F)cc1	Giardia FBPA inh-1 14.1µM, Shiga inhibitor 37.4 | Giardia growth inconclusive | Mammal cell tox inactive | Giardia FBPA inh-2 inactive | Rabbit aldolase inconclusive | GAPDH counter inconclusive
O=S(=O)(Nc1ccc(NS(=O)(=O)c2ccccc2)c2ccccc12)c1ccccc1	none (no result: CHX counter, LmPK inhibitor, Giardia FBPA inh-1, Shiga inhibitor)
CCCCC(=O)O[C@]1(C(=O)CO)[C@H](C)C[C@H]2[C@@H]3CCC4=CC(=O)C=C[C@]4(C)[C@@]3(F)[C@@H](O)C[C@@]21C	none (no result: LmPK inhibitor, RE007 growth inh)
Cc1ccc(CNC(=O)COCc2cc(-c3cccs3)on2)cc1	none (no result: CHX counter, LmPK inhibitor, RE007 growth inh, Giardia FBPA inh-1, Shiga inhibitor)
COC(=O)C/C=N/N=C1/NC(=O)/C(=C/C(=O)O)S1	Giardia FBPA inh-1 18µM | Giardia growth inactive[10.4 µM] | Mammal cell tox inactive | Giardia FBPA inh-2 inactive | Rabbit aldolase inactive | GAPDH counter inactive
CC(=O)N(C)c1ccc(NC(=S)NC(=O)/C=C/c2ccco2)cc1	none
COc1cc(CN2CCC(C(=O)NC3CCCC3)CC2)cc(OC)c1O	Giardia FBPA inh-1 17.7µM | Giardia growth inactive | Mammal cell tox inactive | Giardia FBPA inh-2 3.98µM | Rabbit aldolase inconclusive | GAPDH counter inconclusive
Cc1ccc(CNC(=O)C(CC(C)C)NS(=O)(=O)c2ccc3c(c2)oc(=O)n3C)cc1 (stereo not given)	none (no result: CHX counter, LmPK inhibitor, RE007 growth inh, Giardia FBPA inh-1, Shiga inhibitor)
COc1ccccc1N1CCN(CC(=O)Nc2ccc3c(c2)OCCO3)CC1	Giardia FBPA inh-1 18µM | Giardia growth inactive | Mammal cell tox inactive | Giardia FBPA inh-2 inactive | Rabbit aldolase inactive | GAPDH counter inactive
COc1cc(C(=O)O/N=C2/C=C(C)C(=O)C=C2C)cc(OC)c1OC	Giardia FBPA inh-1 6.29µM | Giardia growth inactive[10.4 µM] | Mammal cell tox inactive | Giardia FBPA inh-2 14.1µM | Rabbit aldolase 6.31µM | GAPDH counter 3.16µM
Cc1cc[n+](-c2nc3ccccc3nc2[N-]S(=O)(=O)c2ccccc2)cc1	none
CCOC(=O)C(Nc1ccc2ccccc2c1)C(=O)OCC	CHX counter 74, RE007 growth inh inconclusive, Giardia FBPA inh-1 3.5µM, Shiga inhibitor 80 | Giardia growth inactive | Mammal cell tox inactive | Giardia FBPA inh-2 inconclusive | Rabbit aldolase inconclusive | GAPDH counter 40µM
Cc1ccc(-n2c(=S)[nH]c3[nH]ncc3c2=O)cc1	Giardia FBPA inh-1 16µM, Tb PYK inh inconclusive | Giardia growth inactive | Mammal cell tox inactive | Giardia FBPA inh-2 inactive | Rabbit aldolase inactive | GAPDH counter inactive
S=C(Nc1ccc2nsnc2c1)N1CCCC1	CHX counter 46, LmPK inhibitor inconclusive, Giardia FBPA inh-1 6.3µM, Shiga inhibitor 89 | Giardia growth inactive | Mammal cell tox inactive | Giardia FBPA inh-2 inconclusive | Rabbit aldolase inconclusive | GAPDH counter inconclusive
CC1=NN(C(N)=S)C(=O)C1N=Nc1cccc(C(=O)O)c1 (stereo not given)	Giardia FBPA inh-1 inconclusive | Giardia growth inactive | Mammal cell tox inactive | Giardia FBPA inh-2 inactive | Rabbit aldolase inactive | GAPDH counter inactive

Screens deposited in PubChem BioAssay by National Center for Advancing Translational Sciences (NCATS).
